Here are results for 34 targets from the supplement of paper PMC10849652.

Targets with a hit are over-represented here; the source holds about 7,900 in all. About 0.6% of all pairs of compound and target were hits. Values without a mark were called inactive.

UniProt O76003, sequence (O76003 whole entry, looked up): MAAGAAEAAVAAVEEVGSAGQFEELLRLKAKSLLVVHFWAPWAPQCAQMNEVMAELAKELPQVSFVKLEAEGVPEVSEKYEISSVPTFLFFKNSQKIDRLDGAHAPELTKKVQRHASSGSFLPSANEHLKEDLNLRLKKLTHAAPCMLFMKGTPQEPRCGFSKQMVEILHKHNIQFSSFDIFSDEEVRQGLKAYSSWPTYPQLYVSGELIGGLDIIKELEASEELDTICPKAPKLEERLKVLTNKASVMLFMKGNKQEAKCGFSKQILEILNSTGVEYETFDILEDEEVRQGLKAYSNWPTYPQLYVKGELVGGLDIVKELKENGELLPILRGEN
UniProt Q5SSJ5, sequence (Q5SSJ5 whole entry, looked up): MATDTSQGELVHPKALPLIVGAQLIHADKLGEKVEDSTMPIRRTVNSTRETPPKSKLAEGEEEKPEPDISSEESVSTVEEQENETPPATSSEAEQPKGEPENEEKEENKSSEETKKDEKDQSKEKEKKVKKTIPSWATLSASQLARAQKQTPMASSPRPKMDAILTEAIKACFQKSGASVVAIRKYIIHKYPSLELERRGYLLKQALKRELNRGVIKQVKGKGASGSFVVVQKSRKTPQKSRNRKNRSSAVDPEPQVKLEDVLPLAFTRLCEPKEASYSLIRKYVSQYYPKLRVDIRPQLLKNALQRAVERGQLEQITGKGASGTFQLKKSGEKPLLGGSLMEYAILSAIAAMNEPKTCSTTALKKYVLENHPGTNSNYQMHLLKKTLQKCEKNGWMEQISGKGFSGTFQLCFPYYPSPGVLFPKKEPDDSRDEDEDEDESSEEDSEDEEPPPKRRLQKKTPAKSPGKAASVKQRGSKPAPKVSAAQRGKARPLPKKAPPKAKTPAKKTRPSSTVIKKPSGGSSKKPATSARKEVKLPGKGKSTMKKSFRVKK
UniProt Q8IWJ2, sequence (Q8IWJ2 whole entry, looked up): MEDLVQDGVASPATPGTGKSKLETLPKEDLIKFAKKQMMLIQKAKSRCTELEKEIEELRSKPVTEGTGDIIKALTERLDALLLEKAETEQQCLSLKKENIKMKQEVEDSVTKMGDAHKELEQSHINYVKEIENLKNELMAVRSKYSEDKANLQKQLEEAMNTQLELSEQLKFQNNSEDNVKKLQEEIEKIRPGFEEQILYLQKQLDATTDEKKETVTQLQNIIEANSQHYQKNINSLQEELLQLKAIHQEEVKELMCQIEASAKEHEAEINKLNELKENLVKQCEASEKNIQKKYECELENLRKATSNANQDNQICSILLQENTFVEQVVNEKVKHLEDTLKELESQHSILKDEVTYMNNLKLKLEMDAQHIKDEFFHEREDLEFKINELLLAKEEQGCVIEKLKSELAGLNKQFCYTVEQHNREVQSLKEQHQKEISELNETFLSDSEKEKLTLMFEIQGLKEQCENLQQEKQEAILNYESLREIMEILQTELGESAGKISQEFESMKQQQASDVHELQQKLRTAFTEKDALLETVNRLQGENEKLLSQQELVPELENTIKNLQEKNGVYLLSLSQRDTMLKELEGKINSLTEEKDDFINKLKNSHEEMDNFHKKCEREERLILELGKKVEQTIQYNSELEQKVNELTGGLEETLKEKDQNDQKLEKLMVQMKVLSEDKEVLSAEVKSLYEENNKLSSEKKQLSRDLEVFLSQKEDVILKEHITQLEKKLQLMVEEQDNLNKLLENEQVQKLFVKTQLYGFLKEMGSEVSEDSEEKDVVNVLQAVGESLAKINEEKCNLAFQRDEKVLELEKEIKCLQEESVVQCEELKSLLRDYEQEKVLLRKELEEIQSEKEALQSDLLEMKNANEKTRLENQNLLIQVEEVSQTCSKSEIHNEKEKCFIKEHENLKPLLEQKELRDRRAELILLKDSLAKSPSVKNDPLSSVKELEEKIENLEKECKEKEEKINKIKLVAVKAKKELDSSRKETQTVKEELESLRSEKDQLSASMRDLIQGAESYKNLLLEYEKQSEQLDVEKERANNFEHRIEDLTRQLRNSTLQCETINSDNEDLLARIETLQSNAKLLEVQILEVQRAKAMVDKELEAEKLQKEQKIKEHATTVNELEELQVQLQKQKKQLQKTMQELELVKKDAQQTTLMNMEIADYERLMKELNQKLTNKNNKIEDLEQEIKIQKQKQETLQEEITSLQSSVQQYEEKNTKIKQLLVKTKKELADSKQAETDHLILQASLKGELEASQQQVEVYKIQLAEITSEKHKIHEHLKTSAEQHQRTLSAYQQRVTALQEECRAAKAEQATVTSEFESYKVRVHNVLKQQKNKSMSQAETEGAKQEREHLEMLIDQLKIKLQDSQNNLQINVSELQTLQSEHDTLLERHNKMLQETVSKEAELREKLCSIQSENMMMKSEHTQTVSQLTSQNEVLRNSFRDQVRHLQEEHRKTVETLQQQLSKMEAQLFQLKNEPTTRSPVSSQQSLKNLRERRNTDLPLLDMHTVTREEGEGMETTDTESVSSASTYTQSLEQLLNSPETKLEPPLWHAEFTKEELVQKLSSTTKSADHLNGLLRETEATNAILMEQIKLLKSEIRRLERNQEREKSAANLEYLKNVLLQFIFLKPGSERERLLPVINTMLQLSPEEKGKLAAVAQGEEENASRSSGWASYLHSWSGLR
UniProt Q9UK97, sequence (Q9UK97 whole entry, looked up): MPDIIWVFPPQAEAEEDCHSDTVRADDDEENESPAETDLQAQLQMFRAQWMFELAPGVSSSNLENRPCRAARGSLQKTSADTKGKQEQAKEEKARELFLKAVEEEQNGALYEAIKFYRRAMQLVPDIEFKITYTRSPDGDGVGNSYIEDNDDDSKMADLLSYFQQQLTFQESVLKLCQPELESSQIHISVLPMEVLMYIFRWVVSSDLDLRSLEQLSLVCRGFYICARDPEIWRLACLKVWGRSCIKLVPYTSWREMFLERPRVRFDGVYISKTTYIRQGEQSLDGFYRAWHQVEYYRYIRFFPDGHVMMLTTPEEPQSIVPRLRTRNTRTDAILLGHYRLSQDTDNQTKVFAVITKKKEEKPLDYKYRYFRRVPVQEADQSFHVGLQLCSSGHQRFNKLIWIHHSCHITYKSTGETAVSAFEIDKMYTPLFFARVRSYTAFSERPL
UniProt O75146, sequence (O75146 whole entry, looked up): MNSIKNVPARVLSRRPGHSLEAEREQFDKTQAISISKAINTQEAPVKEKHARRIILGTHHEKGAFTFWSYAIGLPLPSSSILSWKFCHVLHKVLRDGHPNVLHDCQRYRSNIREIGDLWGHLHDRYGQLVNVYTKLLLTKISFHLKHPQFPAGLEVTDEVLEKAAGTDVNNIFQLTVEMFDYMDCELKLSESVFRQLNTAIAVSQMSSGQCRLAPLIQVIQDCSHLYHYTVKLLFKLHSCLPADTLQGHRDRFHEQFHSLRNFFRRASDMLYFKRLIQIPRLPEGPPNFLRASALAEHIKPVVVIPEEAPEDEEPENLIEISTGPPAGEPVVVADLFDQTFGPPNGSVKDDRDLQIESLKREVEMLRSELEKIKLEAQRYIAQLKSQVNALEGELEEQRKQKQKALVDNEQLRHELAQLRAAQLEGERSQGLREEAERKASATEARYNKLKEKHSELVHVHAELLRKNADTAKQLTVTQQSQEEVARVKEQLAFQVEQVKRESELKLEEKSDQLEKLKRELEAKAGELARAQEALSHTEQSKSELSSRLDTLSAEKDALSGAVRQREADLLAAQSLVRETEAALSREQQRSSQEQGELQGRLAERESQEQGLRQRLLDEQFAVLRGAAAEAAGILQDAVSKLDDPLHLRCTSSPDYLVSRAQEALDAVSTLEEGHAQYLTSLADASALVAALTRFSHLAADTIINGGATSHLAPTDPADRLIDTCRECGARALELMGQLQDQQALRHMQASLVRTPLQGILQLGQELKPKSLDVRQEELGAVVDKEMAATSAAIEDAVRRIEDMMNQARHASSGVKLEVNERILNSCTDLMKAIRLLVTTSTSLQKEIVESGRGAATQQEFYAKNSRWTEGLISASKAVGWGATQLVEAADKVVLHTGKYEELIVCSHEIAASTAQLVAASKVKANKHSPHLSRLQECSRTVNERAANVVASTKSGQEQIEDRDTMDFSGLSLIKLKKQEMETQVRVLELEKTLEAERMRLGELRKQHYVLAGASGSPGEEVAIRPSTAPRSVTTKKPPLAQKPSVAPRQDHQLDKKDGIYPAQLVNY
UniProt Q9Y6M1, sequence (Q9Y6M1 whole entry, looked up): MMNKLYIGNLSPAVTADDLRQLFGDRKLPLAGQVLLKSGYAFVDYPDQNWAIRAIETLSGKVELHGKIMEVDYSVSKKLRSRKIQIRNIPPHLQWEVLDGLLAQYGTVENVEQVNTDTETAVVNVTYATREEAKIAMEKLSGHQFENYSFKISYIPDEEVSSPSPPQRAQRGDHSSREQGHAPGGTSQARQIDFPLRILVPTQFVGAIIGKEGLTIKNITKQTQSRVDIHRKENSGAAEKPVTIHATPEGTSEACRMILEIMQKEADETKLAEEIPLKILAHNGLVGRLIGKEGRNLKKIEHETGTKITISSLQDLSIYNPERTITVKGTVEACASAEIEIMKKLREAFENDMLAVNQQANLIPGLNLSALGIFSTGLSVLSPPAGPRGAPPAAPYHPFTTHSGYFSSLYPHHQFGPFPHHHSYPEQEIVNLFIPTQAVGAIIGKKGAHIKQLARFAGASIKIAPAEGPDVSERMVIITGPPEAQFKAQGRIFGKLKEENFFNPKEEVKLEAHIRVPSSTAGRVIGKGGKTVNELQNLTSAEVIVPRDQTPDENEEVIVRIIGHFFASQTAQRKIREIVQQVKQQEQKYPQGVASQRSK
UniProt Q9NP66, sequence (Q9NP66 whole entry, looked up): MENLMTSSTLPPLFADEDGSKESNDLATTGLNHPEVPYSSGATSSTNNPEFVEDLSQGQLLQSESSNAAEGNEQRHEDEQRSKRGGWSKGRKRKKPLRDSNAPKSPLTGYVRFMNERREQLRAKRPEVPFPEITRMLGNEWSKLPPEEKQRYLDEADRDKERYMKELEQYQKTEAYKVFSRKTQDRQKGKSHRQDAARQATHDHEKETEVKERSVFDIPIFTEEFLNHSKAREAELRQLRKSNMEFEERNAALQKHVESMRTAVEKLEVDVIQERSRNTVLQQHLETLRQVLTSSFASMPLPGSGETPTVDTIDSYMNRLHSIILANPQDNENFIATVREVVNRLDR

Compound in one test: Cn1cncc1[C@@](N)(c1ccc(Cl)cc1)c1ccc2c(c1)c(-c1cccc(Cl)c1)cc(=O)n2C [tipifarnib]
The test is described as follows: log2 fold change, soluble protein after heating vs DMSO (PISA); higher = thermal stabilisation; K562 cells, 10 uM, 30 min; active = over 0.2 and 3.5 SD of the protein, either way, in both replicates (recomputed). The procedure, abridged:
(§1)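 K562 cells at 2×10^6 cells/mL were treated for 30 min with 10 μM compound, and aliquots were heated for 3 min over 48°C-58°C before pooling. Extraction used PBS with 0.5% NP-40 at 4°C, and soluble protein was the supernatant after 21,000xg for 90 min, measured by TMTpro 16plex LC-MS/MS with channel sums equalised. Thermal stability values, relative to control samples and from duplicates, are log2 fold changes.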
Consider IGF2BP2 (UniProt Q9Y6M1), for which the log2 fold change is 0.069.

For the target FARS2 (UniProt O95363), the log2 fold change was 0.018.

Turning to HECTD1 (UniProt Q9ULT8), the log2 fold change is -0.088.

Turning to HRAS (UniProt P01112), the log2 fold change is 0.006.

Turning to HMG20A (UniProt Q9NP66), the log2 fold change is 0.064.

In the case of GCC2 (UniProt Q8IWJ2), the log2 fold change was 0.051.

Consider GAPVD1 isoform 6 (UniProt Q14C86), for which the log2 fold change is -0.135.

As for GSTP1 (UniProt P09211), the log2 fold change was -0.007.

Regarding GYS1 (UniProt P13807), the log2 fold change is 0.147.

Consider FBXO9 (UniProt Q9UK97), for which the log2 fold change is -0.088.

For the target HOMER1 (UniProt Q86YM7), the log2 fold change is -0.031.

As to GLYR1 (UniProt Q49A26), the log2 fold change is 0.054.

In the case of HIP1 (UniProt O00291), the log2 fold change is -0.099.

In the case of HDGFL2 (UniProt Q7Z4V5), the log2 fold change was 0.032.

Take GTF2E2 (UniProt P29084): the log2 fold change was 0.051.

Consider HIP1R (UniProt O75146), for which the log2 fold change was -0.075.

As to FDFT1 (UniProt P37268), the log2 fold change was 0.089.

On to HNRNPK isoform 2 (UniProt P61978), for which the log2 fold change was 0.007.

Consider GLRX3 (UniProt O76003), for which the log2 fold change was -0.082.

As for HRC (UniProt P23327), the log2 fold change is 0.016.

GNL1 (UniProt P36915): the log2 fold change is -0.152.

Take GTF3C4 (UniProt Q9UKN8): the log2 fold change was 0.014.

With FECH isoform 2 (UniProt P22830), the log2 fold change is 0.134.

GPD1 (UniProt P21695): the log2 fold change is 0.057.

In the case of GPKOW (UniProt Q92917), the log2 fold change is -0.071.

Consider FBL (UniProt P22087), for which the log2 fold change was 0.301.

As to GLUD2 (UniProt P49448), the log2 fold change is 0.079.

HP1BP3 (UniProt Q5SSJ5): the log2 fold change is 0.028.

Turning to HADHB (UniProt P55084), the log2 fold change is -0.264.

Regarding HSPA8 (UniProt E9PK54), the log2 fold change was 0.227.

As for FERMT3 (UniProt Q86UX7), the log2 fold change is -0.087.

GDI1 (UniProt P31150): the log2 fold change was -0.06.

For the target FOXK1 (UniProt P85037), the log2 fold change is 0.008.

As to FNTB (UniProt P49356), the log2 fold change was 0.757 (active).

Compound in a further test: FC(F)(F)c1ccc(/C=C/c2nc(COc3ccc(CCCCn4ccnn4)cc3)co2)cc1 [mubritinib]
Described as above. The method in brief: as §1
Regarding IGF2BP2 (UniProt Q9Y6M1), the log2 fold change is -0.071.

For the target FARS2 (UniProt O95363), the log2 fold change was -0.168.

For the target HECTD1 (UniProt Q9ULT8), the log2 fold change was -0.144.

As to HRAS (UniProt P01112), the log2 fold change was 0.033.

For the target HMG20A (UniProt Q9NP66), the log2 fold change was -0.021.

For GCC2 (UniProt Q8IWJ2), the log2 fold change was -0.088.

Regarding GAPVD1 isoform 6 (UniProt Q14C86), the log2 fold change is 0.028.

Take GSTP1 (UniProt P09211): the log2 fold change was 0.038.

Turning to GYS1 (UniProt P13807), the log2 fold change was 0.001.

For the target FBXO9 (UniProt Q9UK97), the log2 fold change is -0.265.

As to HOMER1 (UniProt Q86YM7), the log2 fold change is 0.089.

Turning to GLYR1 (UniProt Q49A26), the log2 fold change is 0.024.

Turning to HIP1 (UniProt O00291), the log2 fold change was 0.077.

HDGFL2 (UniProt Q7Z4V5): the log2 fold change was 0.098.

For GTF2E2 (UniProt P29084), the log2 fold change is -0.02.

For the target HIP1R (UniProt O75146), the log2 fold change is 0.036.

As to FDFT1 (UniProt P37268), the log2 fold change was 0.022.

With HNRNPK isoform 2 (UniProt P61978), the log2 fold change is -0.024.

Regarding GLRX3 (UniProt O76003), the log2 fold change was -0.004.

In the case of HRC (UniProt P23327), the log2 fold change is 0.041.

For GNL1 (UniProt P36915), the log2 fold change was 0.009.

On to GTF3C4 (UniProt Q9UKN8), for which the log2 fold change is 0.01.

In the case of FECH isoform 2 (UniProt P22830), the log2 fold change was 0.034.

Take GPD1 (UniProt P21695): the log2 fold change is 0.045.

On to GPKOW (UniProt Q92917), for which the log2 fold change was 0.126.

Consider FBL (UniProt P22087), for which the log2 fold change was -0.241.

GLUD2 (UniProt P49448): the log2 fold change is 0.041.

For the target HP1BP3 (UniProt Q5SSJ5), the log2 fold change is 0.026.

As to HADHB (UniProt P55084), the log2 fold change was 0.571 (active).

On to HSPA8 (UniProt E9PK54), for which the log2 fold change is 0.024.

Regarding FERMT3 (UniProt Q86UX7), the log2 fold change was 0.051.

On to GDI1 (UniProt P31150), for which the log2 fold change was 0.062.

Turning to FOXK1 (UniProt P85037), the log2 fold change is 0.03.

Take FNTB (UniProt P49356): the log2 fold change was -0.103.
